High-throughput results: PubChem, National Center for Advancing Translational Sciences (NCATS)
TrxR1 inh: qHTS Assay for Inhibitors of Mammalian Selenoprotein Thioredoxin Reductase 1 (TrxR1): qHTS | Thioredoxin reductase 1, cytoplasmic (Rattus norvegicus), O89049 | recombinant rTrxR1, NADPH fluorescence consumption, selenite substrate | Potency, µM (top dose mostly 114 µM), most hits filed as inhibitors | 390,000 compounds, 1% hits | AID 588453, 2011; also: nearly all actives have a fitted effect of over 65% in size
Target sequence (O89049 whole entry, looked up): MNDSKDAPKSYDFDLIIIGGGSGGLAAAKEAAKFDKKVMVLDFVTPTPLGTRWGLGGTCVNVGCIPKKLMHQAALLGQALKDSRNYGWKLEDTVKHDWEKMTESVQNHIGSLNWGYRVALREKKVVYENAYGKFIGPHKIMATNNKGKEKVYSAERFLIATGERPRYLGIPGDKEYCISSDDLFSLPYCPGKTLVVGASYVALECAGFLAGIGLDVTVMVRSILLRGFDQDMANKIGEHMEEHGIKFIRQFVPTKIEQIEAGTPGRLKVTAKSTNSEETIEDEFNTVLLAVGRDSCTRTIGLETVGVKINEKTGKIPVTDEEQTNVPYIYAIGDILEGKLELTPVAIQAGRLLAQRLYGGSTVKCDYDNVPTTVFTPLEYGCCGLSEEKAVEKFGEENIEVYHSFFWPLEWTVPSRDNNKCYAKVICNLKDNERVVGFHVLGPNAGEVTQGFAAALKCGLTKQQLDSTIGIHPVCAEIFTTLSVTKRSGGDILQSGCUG
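Rat TrxR1 (90 nM in the dispensed reagent) was pre-reduced with 400 uM NADPH for 5 min at room temperature, then incubated with compound for 15 min. After 400 uM selenite was added, NADPH fluorescence (Ex 340/Em 450 nm) was followed for 8 min.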
TrxR1 substrate: qHTS Assay for Substrates of Mammalian Selenoprotein Thioredoxin Reductase 1 (TrxR1): qHTS; purified TrxR1 substrate turnover, NADPH consumption readout; Potency, µM (titrated, usually from 114 µM); 390,000 compounds, 0.01% hits; also: nearly all actives have a fitted effect of over 50% in size
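Rat TrxR1, dispensed at 90 nM, was prereduced with 400 uM NADPH (final) for 5 min at ~22 deg C, then incubated with compound 15 min before 400 uM selenite. A first-read NADPH fluorescence drop versus no-compound background flagged substrates.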
VDR inh: Inhibitors of the vitamin D receptor (VDR): qHTS; Vitamin D3 receptor (Homo sapiens), P11473; VDR-SRC2-3 peptide fluorescence polarization, 2 h; Potency, µM, actives largely listed as inhibitors; 400,000 compounds, 0.93% hits; AID 504847, 2011
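Reagent solutions, kept cold and dark, are dispensed first; compounds are then pinned in at 23 nl, plates briefly spun, and incubated 2 h at ambient temperature. Inhibition of VDR–SRC2-3 peptide binding is read by fluorescence polarization.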
KAT2A inh: qHTS Assay for Inhibitors of GCN5L2 | AID 504327, 2011 | 390,000 compounds, 0.21% hits | GCN5L2 HAT assay, ThioGlo1 CoA-SH fluorescence | Potency, µM (series often up to 58.9 µM), actives largely listed as inhibitors
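Preincubate 20nM GCN5L2 with compound 15 min, RT → add 50uM ThioGlo1 + 75uM H3(1-25) + 70uM acetyl-CoA → read fluorescence 0 and 20 min. Primary qHTS; fluorescent artifacts likely.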
Hits are given with their value; i = inactive; ? = inconclusive; nt = no result given; ! = a repeat was not active; [ ] = remark or other dose. Hits are enriched below; roughly 1.8% of the tested compounds scored in any of these assays. Calls follow the shape of the dose curve; as a rule, active = well fitted curve in the direction sought with a large enough effect; inconclusive = small, poorly fitted or top-dose-only effect, or another doubt; inactive = no such curve, though single readings can be large; an effect the other way counts as inactive or inconclusive.

SMILES	TrxR1 inh	TrxR1 substrate	VDR inh	KAT2A inh
O=c1cc(CO)oc(C(Nc2ccccn2)c2ccc(F)cc2)c1O (configuration not stated)	8.91µM	i	28.2µM	i
CN1CCN(C2=C(Cl)C(=O)c3ccccc3C2=O)CC1	?	i	50.1µM	nt
COc1ccc(C(=O)N2CCN(Cc3cc(OC)c(O)c(OC)c3)CC2)cc1OC	25µM	i	i	i
CC1=C(/C=C/C(C)=C/C=C/C(C)=C\CO)C(C)(C)CCC1	nt	nt	?	i
CC[C@H](C)[C@H](NC(=O)[C@H](CCC(=O)O)NC(=O)CNC(=O)[C@@H](NC(=O)[C@@H]1CCCN1C(=O)[C@@H](NC(=O)[C@@H]1CCCN1C(=O)[C@@H]1CCCN1C(=O)[C@H](CC(N)=O)NC(=O)[C@H](CC(N)=O)NC(=O)[C@@H](NC(=O)[C@H](CCSC)NC(=O)[C@H](Cc1c[nH]c2ccccc12)NC(=O)CNC(=O)[C@@H](NC(=O)[C@H](CCC(N)=O)NC(=O)[C@@H](N)CCC(=O)O)[C@@H](C)CC)[C@@H](C)O)[C@@H](C)CC)C(C)C)C(=O)O	nt	nt	i	i
C=CS(=O)(=O)c1sc(Cl)c(N2CCOCC2)c1[N+](=O)[O-]	0.32µM	i	?	?
C#CCOCCOCCOCCNc1nc(N2CCN(C(=O)[C@H](CCCCN)n3cc([C@@H](N)C(C)CC)nn3)CC2)nc(N2CCN(C(=O)[C@H](Cc3cc4ccccc4[nH]3)n3cc([C@@H](N)CC(C)C)nn3)CC2)n1 (some centres not stated)	25µM	i	i	i
COC(CN(C(=O)CCl)C(C(=O)NC1CCCC(C)C1C)c1ccc(C)cc1)OC (configuration not stated)	56µM	i	i	i
Cc1ccc(-c2ccc(C(=O)Nc3ccccc3)o2)c2ccccc12	i	i	?	i
O=C(O)C1=C(OCc2ccc(F)c(F)c2)C(=O)NCC1	i	i	79µM	i
Cc1ccc(C)c(Cn2nnc(C(=O)NCc3ccc(Cl)cc3Cl)c2N)c1	i	i	i	i
O=S(=O)(c1nccs1)N1CCN(c2nc(-c3cccs3)nc3ccccc23)CC1	i	i	i	nt
O=C(Oc1ccc(N(C(=O)c2ccncc2)S(=O)(=O)c2ccc(F)cc2)cc1)c1ccncc1	35.5µM	?	?	i
COc1ccc(C2=NN(c3ccccc3)C(=O)/C2=C\c2ccc(O)c(OC)c2)cc1	?	i	i	i
Oc1ccc(Br)cc1C1C=C(c2ccc3c(c2)OCO3)NC(c2ccc(F)c(Br)c2)N1 (configuration not stated)	?	i	50µM	nt
O=c1c(-c2ccc(O)cc2)coc2cc(O)cc(O)c12	i	i	i	i
COC(=O)c1sccc1NC(=O)/C=C/C(=O)O	i	i	i	i
O=[N+]([O-])c1cc(S(=O)(=O)NCCN2CCOCC2)ccc1Sc1nnnn1-c1ccccc1	20µM	i	i	i
NC(=O)C1CCN(C2=C(Cl)C(=O)c3ccccc3C2=O)CC1	1µM	i	?	i
CCCCCCCCCCCCCCOc1ccc(C(=O)O)o1	nt	nt	11µM	7.1µM
Cc1cc2ccccc2c[n+]1C1CCCCC1	i	i	nt	nt
O=C(OC1Cc2c(O)cc(O)cc2OC1c1cc(O)c(O)c(O)c1-c1c(C2Oc3cc(O)cc(O)c3CC2OC(=O)c2cc(O)c(O)c(O)c2)cc(O)c(O)c1O)c1cc(O)c(O)c(O)c1 (configuration not stated)	nt	nt	?	14.1µM
COc1cc(/C=C/C(=O)N2C(=O)c3cccc(N)c3C2=O)cc(OC)c1OC	i	i	i	?
OCC1O[C@H]([S-])[C@H](O)[C@@H](O)[C@@H]1O.[Au+] (some centres not stated)	0.251µM	i	2.82µM	i
Fc1ccccc1C1CC(c2ccco2)=Nc2ccccc2S1 (configuration not stated)	i	i	79.4µM	i
SMILES	TrxR1 inh	TrxR1 substrate	VDR inh	KAT2A inh
CC(=O)Nc1ccc(-c2nnc(SCc3ccccc3)n2C)cc1	i	i	nt	nt
Cc1cccc(N(C)S(=O)(=O)c2c(C(=O)N3CCCCCC3)c(C)n(C)c2C)c1	i	i	i	i
COCCNc1ncnc2ccc(-c3cccc(NS(C)(=O)=O)c3)cc12	nt	nt	?	i
CCN(CC)S(=O)(=O)c1ccc(O)c(NC(=O)CN2CCc3ccccc3C2)c1	i	i	i	i
Cc1cc(/C=C/c2ccnc3ccccc23)ccc1N	i	i	nt	nt
CSCC[C@@H](N)C(=O)O	nt	nt	i	i
NC(=O)C1CCN(C(=O)c2ccc3c(c2)N(Cc2cccc(Cl)c2)C(=O)c2ccccc2S3(=O)=O)CC1	i	i	i	i
CCOC(=O)c1oc2ccccc2c1NC(=O)CCl	22µM	i	?	i
CCOC(=O)c1c(N)sn(-c2ccccc2C)c1=S	i	i	35µM	i
COc1ccccc1CNc1cc(-c2ccccc2OC)ncn1	nt	nt	i	i
COc1cccc(/C(O)=C/C(=O)C(=O)Nc2ccc(S(=O)(=O)NC(C)=O)cc2)c1	22.4µM	i	i	i
COC(=O)c1c(C)oc2ccc(N(C(C)=O)S(=O)(=O)c3ccccc3)cc12	i	i[0.0914 µM]	i	i
O=C(/C=C/c1ccc(F)cc1)Nc1cc(S(=O)(=O)N2CCOCC2)ccc1N1CCCC1	i	i	i	i
Cc1cnccc1/C=C/c1ccc(N)cc1	i	i	nt	nt
Nc1nc(-c2ccc3c(c2)OCCO3)c(CC(=O)O)s1	i	i	i	35µM
Nc1cc(OC(=O)c2cccs2)nn1S(=O)(=O)c1ccc(F)cc1	79.4µM	i	i	i
O=C(N/N=C/C=C/c1ccco1)c1cnccn1	i	i	?	i
COc1ccc(S(=O)(=O)N(CC(=O)Nc2ccccc2Cl)Cc2ccccc2)cc1	i	i	i	i
Cc1cc2ccccc2cn1	i	i	nt	nt
O=C(N/N=C/C=C\c1ccco1)c1ccccn1	?	i	79.4µM	i
O=C(CCNc1ccccc1)c1cccc([N+](=O)[O-])c1	1.58µM	i	89.1µM	i
COc1cc2nc(N3CCCN(C)CC3)nc(N3CCN(C)CC3)c2cc1OC	i	i	nt	nt
N#Cc1cccc(-c2nccc(-n3ccnc3)n2)c1	nt	nt	50µM	i
O=C(O)CN1C(=O)/C(=C\c2cccc(OCc3ccc(F)cc3)c2)SC1=S	i	i	45µM	i
COc1cccc(NC(=O)CCN2C(=O)c3ccccc3Sc3ncccc32)c1	71µM	i	i	i
CN(C(=O)COC(=O)CSc1ccc([N+](=O)[O-])cc1)c1ccccc1	i	i	89µM	i
Cc1cccc(NC(=O)CSc2nnc(-c3ccco3)c(-c3ccco3)n2)c1C	2.8µM	i	?	?
CCCCCOC(=O)c1[nH]c2c(c1C)C(=O)CC(c1ccco1)C2 (configuration not stated)	i	i	79µM	i
